Screens: PubChem, several laboratories
Rows were chosen to be rich in hits. Some 2.2% of all compounds tested hit in one or more screens of this group.
EBNA-1 inhibitor – blocks EBNA-1 binding to DNA; AID 1950; EBNA-1 DNA binding, fluorescence polarization; 0.34% of 300,000 active; inhibition, % at 14.8 µM; in the data active = inhibition above about 28%
ZTA counter – blocks Epstein-Barr virus ZTA, an EBNA-1 counter-screen; P03206; ZTA-DNA binding, fluorescence polarization; inhibition, % at 11 µM; 0.15% of 320,000 active; AID 2234; in the data active = inhibition above about 33%
Target sequence (P03206 whole entry, looked up): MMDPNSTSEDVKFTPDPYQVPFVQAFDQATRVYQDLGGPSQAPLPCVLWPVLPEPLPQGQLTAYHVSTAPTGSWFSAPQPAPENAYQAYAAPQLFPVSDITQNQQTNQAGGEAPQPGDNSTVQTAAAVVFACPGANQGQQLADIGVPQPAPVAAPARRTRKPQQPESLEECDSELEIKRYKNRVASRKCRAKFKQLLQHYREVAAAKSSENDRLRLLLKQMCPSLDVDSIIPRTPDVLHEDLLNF
NALP3 yeast inh – blocks the NALP3 inflammasome reconstituted in yeast. 0.39% of 330,000 active. inhibition, % at 10 µM. Yeast reconstituted NLRP3/ASC/caspase-1, beta-gal luminescence, 24 h;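 active = inhibition of 50% or more; inactive = inhibition below 50%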;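 also: plate controls were induced DMSO wells for no effect and uninduced yeast grown without galactose for full effect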
dFosB activator – enhances mouse delta FosB homodimer DNA binding. P13346. purified delta FosB, TAMRA-CDK5 oligo fluorescence polarization; percent of positive-control signal above neutral wells. activation, % at 25 µM. 0.99% of 340,000 active. AID 493131;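 active = mean activation above about 17%, with every replicate also reaching it, limit read from the data, passing the limit was not always enough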
Target sequence (P13346 whole entry, looked up): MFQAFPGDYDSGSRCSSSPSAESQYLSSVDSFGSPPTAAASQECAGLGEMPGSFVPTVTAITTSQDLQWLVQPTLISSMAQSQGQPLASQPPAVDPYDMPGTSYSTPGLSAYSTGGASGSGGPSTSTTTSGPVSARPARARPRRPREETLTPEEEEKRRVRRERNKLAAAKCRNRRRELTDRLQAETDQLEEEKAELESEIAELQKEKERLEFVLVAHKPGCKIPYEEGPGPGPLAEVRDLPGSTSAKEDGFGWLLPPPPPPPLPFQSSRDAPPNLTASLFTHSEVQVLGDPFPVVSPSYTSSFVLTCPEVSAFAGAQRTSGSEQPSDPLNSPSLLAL
NALP1 inh – blocks the NALP1 inflammasome reconstituted in yeast. S. cerevisiae NALP1/ASC/caspase-1 growth, X-gal OD620, 72 h. inhibition, % at 10 µM. 0.61% of 280,000 active; in the data active = inhibition mostly above about 24%, no sharp cut-off; inactive = mostly below about 32%
PolyA inh – inhibitors of polyadenylation in S. cerevisiae; S. cerevisiae SKY197-pL101 polyadenylation reporter, beta-gal luminescence; efflux-impaired pdr1/pdr3 knockout yeast; score 100 = 6 SD above DMSO; activity score, % at 12 µM; 0.02% of 300,000 active; AID 1875;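 active = lowest replicate activity score at least 50, where 100 means six control SD above control mean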;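 also: yeast exposed to compound for 9 h at 30 °C; higher score means more reporter readthrough which indicates perturbed polyadenylation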
Active calls of the source: *; . = not tested or not shown.

SMILES | EBNA-1 inhibitor | ZTA counter | NALP3 yeast inh | dFosB activator | NALP1 inh | PolyA inh
COc1ccccc1C1c2[nH]c3ccccc3c2C[C@H]2C(=O)N(C3CCN(Cc4ccccc4)CC3)CC(=O)N12 (some centres undefined) | -5 | -2 | 7 | 38* | 8 | 2
[2H]C([2H])(CCOS(N)(=O)=O)c1ccccc1 | 8 | -10 | 3 | -3 | 14 | 0
Cc1cccc(N2CCN(C(=O)c3ccc(NC4=NC5CS(=O)(=O)CC5S4)cc3)CC2C)c1 (centres undefined) | 7 | -1 | 11 | -3 | -10 | -9
O=C1S/C(=C\c2ccc(O)c([N+](=O)[O-])c2)C(=O)N1c1ccccc1Cl | -12 | -3 | 24 | -6 | 28* | 83*
CCN(CC)CCN(C(=O)c1ccc2ccccc2c1)c1nc2cc3c(cc2s1)OCO3 | 3 | -5 | 26 | 53* | 20 | 24
CCOC(=O)Cc1c(C)nc2c(-c3ccc(OC)cc3)c(C)nn2c1C | -9 | 14 | 15 | -9 | 43* | -21
COc1ccc(OC)c(NC(=O)COC(=O)c2ccc(-n3cnnn3)cc2)c1 | -11 | 10 | 13 | 3 | 3 | 18
O=C(Cn1ccc(NC(=O)OCc2ccccc2)nc1=O)NCCc1c[nH]c2ccccc12 | . | -4 | 3 | -3 | . | .
Cc1ccc(C)c(C(=O)CN2C3=NCCCN3c3ccccc32)c1 | 1 | 7 | -8 | -5 | 33* | 5
Nc1nc(Nc2ccccc2)nc(NCc2ccccc2)c1[N+](=O)[O-] | -1 | 1 | 18 | 34* | 26 | 15
Cc1cccc(N=Cc2cc3c(cc2[N+](=O)[O-])OCO3)c1 | -19 | 7 | 9 | -13 | 12 | 7
O=c1c(-c2ccco2)[n+]([O-])c2ccccc2n1OCc1ccccc1 | -14 | -10 | 14 | -9 | 37* | -9
Cc1cc(C)c(C)c(S(=O)(=O)N2CCC(C(=O)NC3=NCCS3)CC2)c1C | . | 2 | 5 | -5 | . | .
Cc1cccc(NC(=O)Cn2cnc3c(cnn3-c3ccc(F)cc3)c2=O)c1C | 8 | 1 | -7 | 49* | . | -12
Cc1ccc(/C=C2\SC(=S)N(CCC(=O)NNS(=O)(=O)c3ccccc3)C2=O)cc1 | 15 | 21 | 2 | 22* | . | -16
NC(=O)/C=C\C(=O)Nc1cccc(C(F)(F)F)c1 | 2 | -13 | 25 | -2 | 61* | -73
NS(=O)(=O)c1cc(C(=O)N=Nc2c(O)[nH]c3ccccc23)ccc1Cl | 2 | -8 | 1 | -3 | 10 | -7
O=C(CSc1nccn(-c2ccc(F)c(F)c2)c1=O)NC1CCCC1 | . | . | 11 | -16 | . | -6
Cc1ccc(NC(=O)C2CCN(S(=O)(=O)c3ccc4c(c3)CCCC(=O)N4)CC2)cc1N(C)C | 2 | 2 | 7 | -10 | 16 | 2
CC1=[N+](C)c2c(ccc3cccnc23)C1(C)C | . | . | . | 4 | -4 | .
COc1cccc(/C=N/NC(=O)c2cc3cc([N+](=O)[O-])ccc3s2)c1O | -10 | 8 | . | 41* | 2 | 6
CC1(C)Cc2ccccc2C(c2cc3ccccc3oc2=O)=N1 | -1 | 0 | -2 | -9 | -2 | 13
CCCc1cc(=O)[nH]c(SCCOc2ccc(OCC)cc2)n1 | -12 | -3 | 20 | 0 | 44* | -3
CC1Cc2ccccc2N1C(=O)CCS(=O)(=O)c1ccc2c(c1)NC(=O)CS2 (centres undefined) | 0 | -1 | 7 | -4 | 6 | 27
O=C(N/C(=C/c1ccc(F)cc1)C(=O)N1CCCC1)c1ccccc1 | -2 | 3 | 16 | -3 | 1 | 16
SMILES | EBNA-1 inhibitor | ZTA counter | NALP3 yeast inh | dFosB activator | NALP1 inh | PolyA inh
Cc1c(C)n(Cc2ccc(F)cc2)c2ccc(C(=O)N3CCN(c4ccccn4)CC3)cc12 | -4 | -3 | 15 | 27* | 10 | -9
O=C(CSc1nc2c(c(=O)n1-c1ccc(Br)cc1)SCC2)Nc1nccs1 | 32* | -22 | 9 | 9 | 15 | 1
Cc1onc(-c2c(Cl)cccc2Cl)c1C(=O)Nc1nc(C(C)(C)C)cs1 | -9 | 14 | 9 | 7 | 36* | -23
CCCCN(C)CC(O)Cn1cc(/C=C/C(=O)c2ccc(C)cc2)c2ccccc21 (centres undefined) | 3 | -18 | 16 | 26* | 2 | 16
CCc1ccc2oc(C(=O)Nc3ccc(S(N)(=O)=O)cc3)c(C)c2c1 | 3 | 11 | 14 | 6 | 11 | -13
Cc1cccc(-n2ncc3c2CCCC3NC(=O)CCN2CCCO2)c1C (centres undefined) | -5 | -5 | 7 | -2 | 7 | 0
Cc1ccc(OCC(=O)N(c2ccccn2)C2CCCCC2)c(C)c1 | 10 | -15 | 9 | -6 | 44* | 0
CC(=O)Nc1ccc(S(=O)(=O)N(C)c2ccc(OCCOc3ccccc3F)cc2)cc1 | . | . | 8 | -4 | . | .
COc1ccccc1NC(=O)Cn1c(O)c(N=NC(=O)c2ccccc2O)c2ccccc21 | -4 | 1 | 43 | 70* | 14 | -22
CCc1nn2c(N3CCOCC3)cc(C)nc2c1-c1ccccc1 | -9 | 0 | -4 | -1 | 5 | 7
c1ccc(Cn2cc(-c3ccccc3)cn2)cc1 | . | -12 | 32 | 8 | . | .
O=C(O)C1Nc2c(cccc2C(F)(F)F)C2C=CCC12 (centres undefined) | . | . | . | . | 11 | 26
Cc1nc(Nc2cc(F)ccc2C)c2nnn(Cc3ccccc3)c2n1 | 3 | -5 | 27 | -6 | 13 | 0
COc1ccc(NC(=O)CSc2nnnn2-c2ccc(OC)cc2)cc1 | -4 | -8 | 10 | 2 | -16 | -17
Cc1cc(OC(=O)c2c(F)cc(F)cc2F)nc(C)n1 | 4 | 12 | 1 | 4 | 0 | 6
CCOc1ccc(C(=O)Nc2ccc(N3CCCC3)cc2)cc1 | 6 | 8 | 18 | 22* | 42 | -10
COc1ccc(O)c(/C=N/NC(=O)c2c(C)nnn2-c2nonc2N)c1 | -7 | 0 | -8 | 47* | 6 | 9
NC(=O)C1CCN(C(=O)CNC(=O)c2ccc(F)cc2)CC1 | . | . | 14 | 1 | . | .
CCOc1ccc(C(=O)Nc2ccc3c(c2)C(=O)NC3=O)cc1 | 7 | -21 | 6 | 59* | 9 | -11
O=C(CCN1C(=O)/C(=C\c2ccccc2Cl)SC1=S)N1CCN(c2ccccc2)CC1 | 0 | 2 | 23 | -6 | 29* | 16
